The record followed here is PubChem BioAssay.

The nature of experiment [1]: compounds altering viability of human ES cells (AID 493140; call rule not given here;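 also: cells exposed to compounds for four days before counting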). The note with it: human embryonic stem cell survival screen; stronger effect = higher value.
Experiment [2] can be described thus: P. berghei load reduction in hepatocytes – cell-based, HepG2, luciferase luminescence, HepG2 viability, primary screen (AID 624349; in the data active = parasite load remaining mostly below about 12%, no sharp cut-off; inactive = mostly above about 10%;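 also: 100% = mean of DMSO negative control wells on the same plate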). Particulars: P. berghei liver stage in HepG2, luciferase luminescence, concentration not given here; parasite load remaining: stronger effect = lower value; viability: measured here: HepG2 viability without parasites.
The nature of experiment [3]: viability loss in pontine glioma line – cell-based, SU-DIPG-XVII, MIPE5.0, CellTiter-Glo, qHTS, dose response (AID 1347060).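 As to AC50: cells exposed to compound for 48 hours before viability readout.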 The note with it: CellTiter-Glo ATP luminescence.
The nature of experiment [4]: viability loss in pontine glioma line – cell-based, SU-DIPG-XIII, MIPE4.0, CellTiter-Glo, qHTS, dose response (AID 1347061; cut-off not given, nearly all actives have AC50 up to about 37 µM;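 also: cells exposed to compound for 48 hours before readout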). Particulars: CellTiter-Glo ATP luminescence. On the technique in general: Cellular ATP, detected with luciferase, serves as a proxy for viable cell number.
Experiment [5] can be described thus: viability loss in pontine glioma line – cell-based, JHH-DIPG-1, MIPE4.0, CellTiter-Glo, qHTS, dose response (AID 1347062; cut-off not given, nearly all actives have AC50 up to about 27 µM;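 as to AC50: cells exposed to compound for two days before readout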). Particulars: JHH-DIPG-1 viability, CellTiter-Glo ATP luminescence.
The nature of experiment [6]: viability loss in pontine glioma line – cell-based, SU-DIPG-XIII, MIPE5.0, CellTiter-Glo, qHTS, dose response (AID 1347064; cut-off not given, nearly all actives have AC50 up to about 23 µM). The note with it: CellTiter-Glo ATP luminescence.
Experiment [7] can be described thus: viability loss in pontine glioma line – cell-based, SU-DIPG-XXV, MIPE5.0, CellTiter-Glo, qHTS, dose response (AID 1347065).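 Also: cells exposed to compound for 48 hours before ATP readout.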 Particulars: CellTiter-Glo ATP luminescence.
Experiment [8] in a line: growth inhibition of DIPG cells – cell-based, MIPE4.0 library, CellTiter-Glo luminescence, qHTS (AID 1347066; cut-off not given, nearly all actives have AC50 up to about 30 µM;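 also: cells exposed to compound for 48 hours before readout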). Particulars: SU-DIPG-VI viability, CellTiter-Glo ATP luminescence.
Experiment [9] in a line: JHH-DIPG-1 glioma cell viability, MIPE5.0 library, CellTiter-Glo luminescence, qHTS (AID 1347067).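 Also: cells exposed to compound for 48 hours before readout.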 Particulars: JHH-DIPG-1 glioma viability, CellTiter-Glo ATP luminescence.
Experiment [10] is described as follows: growth inhibition of DIPG cells – cell-based, MIPE5.0 library, qHTS (AID 1347068; cut-off not given, nearly all actives have IC50 up to about 30 µM). Particulars: SU-DIPG-XXV viability. A general note: Quantitative high-throughput screening tests each substance at several concentrations.
A short description of experiment [11]: compounds altering circadian rhythm period length – cell-based, LOPAC library, luminescence reporter (AID 2774; call rule not given here;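 also: values are relative to mean of DMSO wells on each plate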). Particulars: circadian reporter cells, at 7 µM, actives lie on both sides.
Experiment [12] relates to Hepatitis C virus NS3 helicase. As to the kind of experiment: blockers of NS3h binding to ssDNA – biochemical, fluorescence polarization, LOPAC1280 library, primary screen (AID 687035; in the data active = inhibition above about 37%). The note with it: Purified HCV NS3 helicase, Cy5-dT15 ssDNA binding fluorescence polarization; stronger effect = higher value; concentration not given here. (In general: In fluorescence polarisation assays a small probe gives low polarisation when free and higher when bound to something large.)

Experiment [13] can be described thus: compounds altering Cy5-DNA-NS3h complex signal – biochemical, LOPAC1280, artefact control for HCV NS3 helicase inhibitor project (AID 687037; call rule not given here). The note with it: Cy5-DNA-NS3h complex fluorescence interference counterscreen.
In experiment [14] the test system is Aerobactin synthetase IucA (Klebsiella pneumoniae, hypervirulent). As to the kind of experiment: biochemical IucA inhibition screen of LOPAC library by absorbance (AID 1346212; call rule not given here;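 also: 100% = no compound wells and 0% = no enzyme wells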). Particulars: IucA enzyme assay, absorbance (OD) readout; stronger effect = lower value;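 tested at 8 µM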.
Experiment [15] is described as follows: viability loss in pontine glioma line – cell-based, SU-DIPG-IV, MIPE4.0, CellTiter-Glo, qHTS, dose response (AID 1347063; cut-off not given, nearly all actives have AC50 up to about 30 µM;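 also: compound exposure lasted 48 hours before the viability readout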). Particulars: CellTiter-Glo ATP luminescence.
Experiment [16] in a line: viability loss with induced miR-34 in A549 – imaging, A549 dox-inducible miR-34, nuclei and caspase counts, primary screen (AID 1347080;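 active = compounds whose cell count with miR-34 switched on is under 0.7 times the count with it off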). Particulars: A549 miR-34 inducible, Hoechst nuclei count, 48 h.
Experiment [17] is described as follows: MELAS cybrid and Rieske KO viability enhancers – cell-based, MELAS cybrids, Rieske KO mouse fibroblasts, CellTiter-Glo, primary screen (AID 1508586;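 active = mean z-score across replicates of 1.96 or higher in either the MELAS or the Rieske mutant cell line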;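 also: z relative to plate mean and SD of compound and empty wells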). Particulars: low glucose.
Where [18] appears, read: stronger effect = lower value, cell number ratio, induced over uninduced.
Where [19] appears, read: measured here: relative caspase fold change +Dox/-Dox.
Where [20] appears, read: measured here: total cells with miR-34 induction, stronger effect = lower value.
[21] abbreviates: measured here: total cells without miR-34 induction.
[22] abbreviates: MELAS cybrid survival, CellTiter-Glo 48 h, stronger effect = higher value.
The mark [23] stands for this setting: Rieske KO mouse fibroblast survival, CellTiter-Glo 72 h.

Results filed as inconclusive are left out. Calls of active or inactive are those of the source. Unless noted, the limit is not given here; nearly all actives have AC50 up to about 26 µM.

By viability is commonly meant a per cent measure of how many cells are alive, often set against a control. As usually defined, the AC50 is the concentration at which the activity in the assay is half-maximal. `C=C[C@H]1CN2CCC1C[C@@H]2[C@@H](O)c1ccnc2ccccc12` (some centres not stated): in experiment [1], the survival was 1.25 (inactive). In addition, the parasite load remaining in experiment [2] was 79% (inactive). In addition, in experiment [2], the viability amounted to 73.5%. The molecule was classed as inactive in experiment [3], in experiment [5], in experiment [6], in [7], in [9] and in [10]. For the same molecule, the AC50 in [4] and in [8] was 20.9 µM (active) in each case.

One may read the inhibition as the drop in the measured response relative to a control, in per cent. As usually defined, the remaining activity is the signal under treatment as a percentage of the control signal. On to `CCN(CCCl)Cc1ccccc1Br`, for which the period change in experiment [11] is -0.02 h (inactive). Further, the inhibition in experiment [12] was -2% (inactive). In addition, the fluorescence ratio (interference) in experiment [13] is 1 (inactive). Moreover, in experiment [14], the remaining activity is 111% (inactive).

`Cc1ccccn1.[Cl][Pt][Cl].[NH2-]`: the call in experiment [3], in [4], in experiment [7] and in [10] was inactive.

`N=C1NC(=O)N2CC12` (configuration not stated): the call in experiment [3], in [4], in experiment [6], in experiment [7], in experiment [9] and in experiment [10] was inactive. The AC50 in experiment [5] is 2.09 µM (active).

On to `O=C(O)CNC(=O)c1c(O)c2ccccc2n(Cc2ccccc2)c1=O`, for which the call in experiment [3], in experiment [4], in experiment [5], in [15], in [6] and in experiment [7] was inactive. Further, the result in experiment [8], in experiment [9] and in [10] was inactive. For the same molecule, the fold change in [16] (setting [18]) is 1.05 (inactive); in experiment [16] (setting [19]) it was 0.358. The figures for the cell count in [16] (setting [20]) and in experiment [16] (setting [21]) were 8330 and 7930, respectively. In addition, the z-score in experiment [17] (setting [22]) is -0.124 (inactive); in [17] (setting [23]), -0.159.

Turning to `O=C(Oc1ccc([N+](=O)[O-])cc1)N1CCN(Cc2cccc(Oc3ccccc3)c2)CC1`, the result in [3], in experiment [5], in experiment [6], in experiment [7], in [8] and in experiment [9] was inactive. In experiment [4], the AC50 is 11.8 µM (active).

Consider `CC1(C)CC(O)CC(C)(C)N1O`, for which the result in experiment [3], in experiment [4], in [5], in experiment [15], in experiment [6] and in experiment [7] was inactive. Further, the result in [8], in experiment [9] and in experiment [10] was inactive. Also, the fold change in experiment [16] (setting [18]) is 0.97 (inactive); in [16] (setting [19]) it was 0.416. Also, the cell count was found to be 7440 in experiment [16] (setting [20]) and 7670 in experiment [16] (setting [21]). The z-score in [17] (setting [22]) was -0.227 (inactive); in experiment [17] (setting [23]), -0.223.

For the molecule `C/C(=C\c1csc(C)n1)[C@@H]1C[C@@H]2O[C@]2(C)CCC[C@H](C)[C@H](O)[C@@H](C)C(=O)C(C)(C)[C@@H](O)CC(=O)O1`, the AC50 was 0.00263 µM (active) in [3] and 0.00166 µM (active) in experiment [7]. Besides, the outcome in [4], in experiment [5], in [15], in experiment [6] and in experiment [8] was inactive.

Regarding `C[C@]12CC[C@H]3[C@@H](CCC4=CC(=O)CC[C@@]43C)[C@@H]1CC[C@@H]2OC(=O)CCC1CCCC1`, the call in [3], in experiment [5], in [15], in experiment [6], in [8] and in [10] was inactive. Besides, the AC50 in experiment [4] is 23.5 µM (active).

With `C/C(=C\c1csc(C)n1)[C@@H]1C[C@@H]2O[C@@H]2CCC[C@H](C)[C@H](O)[C@@H](C)C(=O)C(C)(C)[C@@H](O)CC(=O)O1`, the AC50 in experiment [3] is 0.00662 µM (active); in experiment [7] it was 0.00934 µM (active). Also, the molecule was classed as inactive in experiment [4], in experiment [6] and in experiment [8].
